Test [1] in a line: qHTS drug screen for cell cycle checkpoint inhibitors in PARPi-resistant BRCA-mutant ovarian cancer cell lines. (AID 1963452; calls by dose curve). As to conditions: PEO1/OlaR viability, CellTiter-Glo luminescence, 96 h, stronger effect = lower value. In a few lines: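 PEO1, PEO4 and PEO1/OlaR ovarian cancer cells, 600 per well, exposed 96 h at 37C to a dilution series. Viability read by CellTiter-Glo luminescence, normalized to DMSO and empty wells; activity summarized as Z-AUC.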
(In general: In qHTS, concentration-response curves come from the screen itself.)

A short description of test [2]: qHTS profiling for inhibitors of Plasmodium falciparum proliferation (AID 504749). Also: nearly all actives have a fitted effect of over 60% in size. Also: potency is read from the fitted curve at half-maximal effect.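 As to activity, negative = inhibition: 0% = DMSO vehicle and full inhibition = artemisinin control.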 As to conditions: P. falciparum in erythrocytes, SYBR Green DNA, 72 h. An outline of the steps:
(§1)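 Three-day growth assay of blood-stage parasites in erythrocytes (0.3% parasitemia, 2.5% hematocrit) at 37 C, 5% CO2, quantified by SYBR Green DNA staining after overnight detergent lysis.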

In test [3] the test system is 3D7. Described as above. The note with it: P. falciparum in erythrocytes, SYBR Green DNA, 72 h; series mostly up to 28.7 µM. An outline of the steps: as §1
The test system of test [4] is 7G8. Described as above. The note with it: P. falciparum in erythrocytes, SYBR Green DNA, 72 h; series mostly up to 28.7 µM. In a few lines: as §1
The subject of test [5] is AA1029. Described as above. As to conditions: P. falciparum in erythrocytes, SYBR Green DNA, 72 h; series mostly up to 28.7 µM. In a few lines:
as §1

For test [6], the system named is AS120. The description is as above. The note with it: P. falciparum in erythrocytes, SYBR Green DNA, 72 h; series mostly up to 28.7 µM. In a few lines:
as §1

Test [7] has as its system ATS189. The test is described as above. As to conditions: P. falciparum in erythrocytes, SYBR Green DNA, 72 h; series mostly up to 28.7 µM. In a few lines: as §1
Test [8] concerns ATS95. The description is as above. The note with it: P. falciparum in erythrocytes, SYBR Green DNA, 72 h; series mostly up to 28.7 µM. An outline of the steps:
as §1

Test [9] relates to C2A. The test is described as above. As to conditions: P. falciparum in erythrocytes, SYBR Green DNA, 72 h; series mostly up to 28.7 µM. An outline of the steps: as §1
For test [10], the system named is CP185. The test is described as above. As to conditions: P. falciparum in erythrocytes, SYBR Green DNA, 72 h; series mostly up to 28.7 µM. An outline of the steps:
as §1

Test [11] can be described thus: qHTS for identification of novel therapeutic agents for treatment of microphthalmiaassociated transcription factor (MiT) renal cell carcinoma (RCC) (AID 1963991). As to conditions: CellTiter-Glo, 48 h, stronger effect = lower value. In a few lines: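 Viability of three TFE3-fusion renal carcinoma lines measured by CellTiter-Glo after 48 h treatment with each of 1912 compounds at 11 concentrations. Responses scaled between DMSO (100%) and empty wells (0%) before curve fitting.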

[12] abbreviates: measured here: PEO1 parental Z-AUC.
Where [13] appears, read: at 28.7 µM (top of the series), parasite line A.
Setting [14] is: at 28.7 µM (top of the series), parasite line B.
[15] abbreviates: at 12.8 µM (top of the series), parasite line B.
Where [16] appears, read: TFE3-RCC UOK109 viability, measured here: UOK109 Z-AUC.
The mark [17] stands for this setting: TFE3-RCC viability, measured here: UOK124 Z-AUC.
The mark [18] stands for this setting: TFE3-RCC viability, measured here: UOK145 Z-AUC.

Results on seven compounds are retold here after PubChem BioAssay (NCATS).

“And” between values parts separate entries of the source, which are not always exact repeats. Equal entries are not always repeated. Inconclusive results are not listed. The source made the active and inactive calls. Unless noted, calls follow the shape of the dose curve; as a rule, active = well fitted inhibition curve with a large enough effect; inconclusive = small, poorly fitted or top-dose-only effect; inactive = flat fitted curve, though single readings scatter.

Take `CC(C)OC(=O)C(C(=O)OC(C)C)=C1SC=CS1`: the Z-AUC in test [1] is 1.21 (inactive); in [1] (setting [12]), 0.837; in test [1] (measured here: PEO4 Z-AUC), 1.06. In addition, the activity, negative = inhibition was 2.72% (inactive) in [2] (setting [13]) and 16.3% (inactive) in test [2] (setting [14]). The Potency entry in test [3], in test [4], in test [5], in test [6], in test [7] and in [8] was “inactive” in each case. The Potency result in [9] and in test [10] was “inactive” in each case.
As for `CC(C)(Sc1cc(C(C)(C)C)c(O)c(C(C)(C)C)c1)Sc1cc(C(C)(C)C)c(O)c(C(C)(C)C)c1`, the Z-AUC in test [1] was 0.926 (inactive); in test [1] (setting [12]), 1.36; in test [1] (measured here: PEO4 Z-AUC), 1.09. Moreover, the activity, negative = inhibition in test [2] (at 12.8 µM (top of the series), parasite line A) is 6.04% (inactive); in [2] (setting [15]), 8.09% (inactive). In addition, the Potency in [3] is 3.55 µM (active). The Potency result in test [5], in test [6], in test [7], in [8], in test [9] and in test [10] was “inactive” each time.
As to `OC(Cn1cncn1)(Cn1cncn1)c1ccc(F)cc1F`, the Z-AUC in test [1] was -0.0807 (inactive); in test [1] (setting [12]) it was 0.99; in [1] (measured here: PEO4 Z-AUC) it was 1.12. The results for the z-score in test [11] (setting [16]), in [11] (setting [17]) and in test [11] (setting [18]) were 0.751, 0.906 and -0.107, respectively. Besides, the activity, negative = inhibition in test [2] (setting [13]) was 5.43% (inactive). For the same compound, the Potency result in [3], in test [4], in test [5], in [6], in test [7] and in [8] was “inactive” throughout. For the same compound, the Potency entry in test [9] and in test [10] was “inactive” in each case.
As for `O=C(O)c1cn(C2CC2)c2cc(N3CCNCC3)c(F)cc2c1=O`, the Z-AUC in test [1] is 0.135 (inactive); in test [1] (setting [12]), 0.154; in [1] (measured here: PEO4 Z-AUC), 0.682. For the same compound, the z-score worked out at 1.77 in test [11] (setting [16]), 0.661 in test [11] (setting [17]) and 1.11 in test [11] (setting [18]). Also, the activity, negative = inhibition in test [2] (setting [15]) was -28.9% (inactive). Further, the Potency entry in test [3], in [7] and in test [9] was “inactive” throughout. Moreover, the Potency in test [4] was 3.16 µM (active).
On to `CC(C)NCC(O)c1ccc(NS(C)(=O)=O)cc1` (stereo not given), for which the Z-AUC in test [1] was -0.911 (inactive); in [1] (setting [12]), 1.13; in [1] (measured here: PEO4 Z-AUC) it was 0.42. Further, the activity, negative = inhibition in test [2] (setting [13]) was -2.6% (inactive) and 1.55% (inactive); in test [2] (setting [14]) it was 9.61% (inactive) and 12.6% (inactive). Moreover, the Potency result in test [3], in [4], in [5], in test [6], in [7] and in test [8] was “inactive” each time. Besides, the Potency result in test [9] and in [10] was “inactive” each time.
Regarding `CCc1cc(C(N)=S)ccn1`, the Z-AUC in test [1] is 0.368 (inactive); in [1] (setting [12]) it was -0.0543; in test [1] (measured here: PEO4 Z-AUC), -0.17. Also, the activity, negative = inhibition in test [2] (setting [13]) is -0.167% (inactive); in test [2] (setting [14]), 3.61% (inactive). The Potency entry in [3], in [4], in [5], in test [6], in test [7] and in test [8] was “inactive” each time. Further, the Potency result in test [9] and in test [10] was “inactive” each time.
Turning to `COc1cc2c(Nc3ccc(Br)cc3F)ncnc2cc1OCC1CCN(C)CC1`, the results for the Z-AUC in test [1], in test [1] (setting [12]) and in test [1] (measured here: PEO4 Z-AUC) were 0.231 (inactive), 0.081 and -0.0991, respectively. Besides, the Potency is 1.78 µM (active) in [2] (parasite line A); 1 µM (active) in test [2] (parasite line B); 2.51 µM (active) in test [3]; 3.16 µM (active) in [4]; 2.82 µM (active) in [5]; 3.16 µM (active) in test [6]. The Potency in [7] was 5.01 µM (active); in test [8] it was 3.55 µM (active); in test [9] it was 3.16 µM (active); in [10], 3.55 µM (active).
